Screening data from PubChem BioAssay.
Shown are actives, neighbours in structure and some others; about 12% of the full set was active somewhere.
RORgamma inh = inhibitors of mouse ROR gamma transcriptional activity | P51450 | Drosophila S2 Gal4-RORgamma UAS-luciferase reporter, 20 h | Potency, µM (titrated, usually from 53.6 µM), without a hit: at the top dose activity change, negative = inhibition, usual class: inhibitors | actives 5.4% (n = 310,000); note: nearly all actives have a fitted effect of over 60% in size
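A Gal4/UAS one-hybrid system in insect cells: metallothionein-promoter Gal4–ROR gamma fusion plus Photinus luciferase reporter. Copper sulfate 700 uM final, 20 hr ambient incubation, luminescent detection after 10 min with reagent.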
VP16 counter = counter-screen for ROR gamma inhibitors: Gal4-VP16 reporter. Drosophila S2 Gal4-VP16 UAS-luciferase, luminescence, 20 h. Potency, µM (doses to about 53.6 µM), without a hit: at the highest dose activity, negative = inhibition, hits mostly inhibitors. actives 3.5% (n = 310,000);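 note: Gal4-VP16 expression switched on by copper sulfate through the metallothionein promoter; nearly all actives have a fitted effect of over 50% in size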
Sfp PPTase inh = blocks B. subtilis Sfp PPTase activity | Biochemical Sfp PPTase activity, qHTS | Potency, µM, for inactives: largest response in the series, negative = inhibition, hits mostly inhibitors | actives 3.5% (n = 310,000) | AID 1490;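 note: the enzyme is Sfp with the accession as filed and its product quenches rhodamine fluorescence; 0% = enzyme reaction without inhibitor and -100% = no enzyme wells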
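Buffer: 50 mM Hepes-Na pH 7.6, 10 mM MgCl2, 0.01% Nonidet P-40, 0.01% BSA. Enzyme 15 nM, pre-exposed to compound 15 min; substrates then added and fluorescence change tracked over 30 min.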
PLK1 PBD block = inhibitors of human PLK1 polo-box domain binding. P53350. Plk1 PBD binding of FITC phosphopeptide, fluorescence polarization. Potency, µM, for the others: max response, negative = inhibition, usual class: inhibitors. actives 2.8% (n = 360,000); note: series mostly up to about 57 µM; nearly all actives have a fitted effect of over 65% in size
ALDH1A1 inh = blocks purified human ALDH1A1 activity; actives 7.3% (n = 220,000); Purified ALDH1A1, NADH fluorescence, propionaldehyde substrate; Potency, µM (doses to about 75.3 µM), without a hit: at the highest dose activity, negative = inhibition, usual class: inhibitors; AID 1030; P00352; active = well fitted inhibition curve with a large enough effect, not every such curve was filed as active; inconclusive = small, poorly fitted or top-dose-only effect, or another doubt; inactive = no such curve, though single readings can be large or run the other way;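 note: plate controls were no enzyme wells and a reference inhibitor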
Target sequence (P00352 whole entry, looked up): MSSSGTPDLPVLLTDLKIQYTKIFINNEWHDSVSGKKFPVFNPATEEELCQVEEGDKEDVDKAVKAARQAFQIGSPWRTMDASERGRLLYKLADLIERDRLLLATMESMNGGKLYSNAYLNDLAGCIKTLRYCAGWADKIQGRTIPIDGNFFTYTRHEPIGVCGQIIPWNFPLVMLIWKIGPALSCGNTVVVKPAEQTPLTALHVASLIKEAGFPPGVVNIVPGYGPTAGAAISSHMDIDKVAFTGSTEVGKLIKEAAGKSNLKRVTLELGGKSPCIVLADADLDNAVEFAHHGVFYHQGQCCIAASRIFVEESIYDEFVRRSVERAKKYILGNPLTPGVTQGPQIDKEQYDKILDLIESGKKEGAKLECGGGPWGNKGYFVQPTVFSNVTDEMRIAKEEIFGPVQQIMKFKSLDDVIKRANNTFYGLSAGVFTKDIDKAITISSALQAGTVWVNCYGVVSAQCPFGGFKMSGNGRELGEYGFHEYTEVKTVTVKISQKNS
* hit, by the source's call; ? = inconclusive; . = no result given; ! = not active in a repeat; [ ] = another dose, or the depositor's remark. Unless noted, calls come from the whole dose curve; as a rule, active = well fitted curve in the direction sought with a large enough effect; inconclusive = small, poorly fitted or top-dose-only effect, or another doubt; inactive = no such curve, though single readings can be large; an effect the other way counts as inactive or inconclusive. Unless noted, % is set by controls: 0 for no effect and ±100 for the full control effect; potency is the fitted concentration of half-maximal effect.

SMILES	RORgamma inh	VP16 counter	Sfp PPTase inh	PLK1 PBD block	ALDH1A1 inh
CCCc1cc2c(=O)c(-c3cscn3)c(C(=O)OCC)oc2cc1O	?	-25%	-16%	-2%	?
CNc1ncnc2c1ncn2[C@H]1CN(Cc2ccc(F)cc2)C[C@@H](CO)O1	.	.	.	0%	.
CCNC(=S)NS(=O)(=O)c1ccc(Cl)cc1	22µM*	3%[0.365 µM]	-6%	?	?
COC1CCCN(Cc2nc(Cc3ccccc3F)no2)C1 (stereo unspecified)	17%	2%	26%	-10%	5%
CCOC(=O)Nc1ccc(NS(=O)(=O)c2ccc(C)cc2)cc1	?	0%	4%	-6%	?
CSc1nsc(SC)c1C(=O)NCCNS(=O)(=O)c1ccc(C)cc1	-9%	1%	50µM*	-9%	25µM*
CSc1ccc(CN(C)Cc2nc3ccccc3c(=O)[nH]2)cc1	?	?	-21%	-7%	.
COCCCn1c(N)c(-c2nc3ccccc3n2C)c2nc3ccccc3nc21	4µM*	7.1µM*	3%	8%	12%
COc1ccc([C@H]2CC(=O)C=C(c3cccc(C(F)(F)F)c3)C2)cc1	.	.	.	27µM*	.
COc1ccccc1NS(=O)(=O)c1ccc(C(N)=O)cc1	7%	-4%	0%	24µM*	1%
COc1ccc(CCNC(=O)CSC(=O)c2ccccc2)cc1OC	-8%	4%	45µM*	21µM*	?
CCCNC(=O)c1ccc(N2CCC3(CC2)CC(c2ccccc2)=NO3)c(NC(=O)c2ccc(Br)cc2)c1	25%	-4%	20%	-8%	.
CC1N(O)C(c2ccc(Cl)cc2Cl)N(O)C1(C)C (stereo unspecified)	-19%	-9%	4%	-1%	14µM*
COc1c(O)cc2oc3cc(O)c(CC=C(C)C)c(O)c3c(=O)c2c1CC=C(C)C	?	25µM*!	3%	.	-2%
Cc1cccc(N2CSC3=C(C#N)C(c4ccc(C)o4)CC(=O)N3C2)c1 (stereo unspecified)	8%	18%	2.8µM*	.	8.9µM*
Cc1ccc(S(=O)(=O)N2CCN(CC(=O)NC3CCCc4ccccc43)CC2)cc1C (stereo unspecified)	11%	-2%	-7%	-10%	0.45µM*
Cc1cc(C)n(CC2CC(=O)N(c3ccc(C)c(Cl)c3)C2=O)n1 (stereo unspecified)	23%	-5%	8%	?	-6%
CC(C)Oc1ccc(C(=O)NC(=S)N2CCOCC2)cc1	3.5µM*	1.3µM*	-1%	-4%	0%
CC1(C(=O)NCc2cccnc2)CCN1C(=O)Cc1cccs1 (stereo unspecified)	.	.	.	-2%	.
COc1ccc(N2C3=C(CC4=C2CC(C)(C)CC4=O)C(=O)CC(C)(C)C3)cc1	5%	-1%	18µM*	8.4µM*	?
Cc1ccc(NC(=S)Nc2cccnc2)c(S(=O)(=O)N2CCCCC2)c1	?	16µM*	-29%	-9%	?
O=C1C(F)=CC(COC(c2ccccc2)(c2ccccc2)c2ccccc2)OC1n1cc(F)c(=O)[nH]c1=O (stereo unspecified)	.	.	.	6µM*	.
Cc1cc(C)c(C(=O)COc2cccnc2[N+](=O)[O-])cc1C	?	?	56µM*	?	1.6µM*
CC1(C)Cc2c(sc3ncnc(NNC(=S)NCc4ccccc4)c23)CO1	2.2µM*	3.2µM*	3%	-8%	1.4µM*
COc1ccc(C2C=C(C34CC5CC(CC(C5)C3)C4)NC(=S)N2)cc1OC (stereo unspecified)	1.3µM*	1.6µM*	-7%	-10%	7.9µM*
SMILES	RORgamma inh	VP16 counter	Sfp PPTase inh	PLK1 PBD block	ALDH1A1 inh
O=C(O)c1ccc(NC2=C(Cl)C(=O)c3ccccc3C2=O)cc1	?	5%	22µM*	5.3µM*	.
Cc1cc(C)n(CC(=O)N/N=C/c2ccccn2)n1	-28%	8%	18µM*	-6%	-11%
CC[C@]1(C(=O)OC)[C@H]2C(=O)N(C)C(=O)[C@H]2[C@H]2CN(C)C(=NC3CCCCC3)N21	.	.	.	-7%	.
N/C(=N\N=C/c1ccc(F)cc1)N/N=C\c1ccc(F)cc1	?	-1%	-7%	-5%	.
COc1ccccc1NS(=O)(=O)c1ccc(Cl)c(NC(=O)C(C)N2C(=O)c3ccccc3C2=O)c1 (stereo unspecified)	20%	1%	?	-5%	18µM*
Nc1c[n+](N2CCOCC2)no1	12%	-3%	8%	.	-10%
Cc1ccccc1C(=O)/C(C#N)=N/Nc1c(C)n(C)n(-c2ccccc2)c1=O	8.9µM*	20µM*	23%	-11%	4%
Cc1ccc(N/N=C(\C#N)C(N)=S)cc1C	2.8µM*	?	56µM*	-19%	?
CCNc1nc(NCC)nc(N/N=C/c2ccc(Br)cc2)n1	18µM*	-16%	0%	-7%	1%
Cc1noc(C)c1-c1nccc(N2CCNCC2)n1	-12%	3%	-2%	.	5%
Cc1cccc2c1-c1sc(C(=O)Nc3ccccc3N3CCN(C)CC3)cc1CO2	?	-13%	35µM*	-7%	.
COc1cccc(NC(=S)NCCN2CCOCC2)c1	-25%	8%	5%	-19%	13%
O=[N+]([O-])c1cc2c(cc1/C=N/n1c(-c3ccccc3)n[nH]c1=S)OCO2	5.6µM*	?	40µM*	?	13µM*
CCOC(=O)CCCc1ccc(/C(C)=N/NC(N)=S)cc1	?	?	56µM*	-8%	.
O=C(Nc1cc(Cl)cc(Cl)c1)C(NCCO)c1ccccc1 (stereo unspecified)	-8%	-5%	35µM*	-3%	?
C[C@@H]1CCC2C(C)(C)C3CC21CC[C@@]3(C)O (stereo partly specified)	12%	-9%	-11%	.	-10%
COCCN1C(=O)CCC1(C)C(=O)Nc1c(C)cccc1C (stereo unspecified)	.	.	.	-7%	.
CCCc1nnc(NC(=O)CCC(=O)Nc2ccc(Cl)cc2)s1	-3%	0%	-5%	-3%	.
CC1CCCCC1NCC(=O)Nc1ccccc1-c1ccccc1 (stereo unspecified)	27%	6%	79µM*	-17%	?
S=C(NCCN1CCOCC1)Nc1cccc(Cl)c1	-42%	1%	7%	-9%	2%
Cc1ccc([C@H]2N[C@]3(CCCN(Cc4ccc(Br)cc4)C3=O)[C@H]3C(=O)N(Cc4ccccc4)C(=O)[C@@H]23)cc1	.	.	.	-12%	.
CS(=O)(=O)N1N=C(c2cccs2)CC1c1ccccc1 (stereo unspecified)	28%	-11%	-28%	2%	.
O=C(NCc1ccccc1Cl)c1ccc2sc([C@H]3C[C@H](O)[C@@H](CO)O3)nc2c1	.	.	.	-8%	.
CCc1ccc(NC(=S)NC2CCN(Cc3ccccc3)CC2)cc1	10µM*	?	-5%	5%	20µM*
Cc1ccc(C(=O)N[C@H](C(=O)NC2CCCCC2)C(C)C)cc1	.	.	.	4%	.
CCc1ccc(CN(C(=O)c2ccco2)C2CCS(=O)(=O)C2)cc1 (stereo unspecified)	12%	-8%	14%	-10%	.
O=C(CN1CCN(c2ccccn2)CC1)Nc1cccc(C(F)(F)F)c1	13%	-9%	9%	-4%	9.5µM*
O=[N+]([O-])c1c(NCc2ccco2)ccc2nonc12	?	-6%	0%	-4%	.
CC1CCC2C(=O)N3C(CCC(C)[C@@H]3c3ccc(Br)cc3)C(=O)N2C1c1ccc(Br)cc1 (stereo partly specified)	17%[10 µM]	0%[10 µM]	-6%	.	-3%[13.5 µM]
COc1ccc(C2CC(c3ccccc3)Oc3c(C)ccc(C(C)C)c32)cc1 (stereo unspecified)	-1%	3%	9%	.	.
